Rows were chosen to be rich in hits. Some 7.3% of all compounds tested hit in one or more screens of this group.
HCMV antiviral: blocks human cytomegalovirus replication; HFF cells, HCMV-luciferase reporter, 72 h; active compounds read low; activity change, negative = inhibition, % at 57.5 µM; hit rate 4.5% among 410,000; AID 1259415; in the data active = activity change below about -60%; inconclusive = no clear call, values can overlap the other calls; inactive = above about -39%
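Cell-based, HFFs, 1000 cells/well, 16 h 37C; cpds in DMSO + HCMV-luc, MOI 1 PFU/cell; 72 h 37C; OneGlo luminescence after 5 min RT; norm. to buffer vs Salinomycin 10uM.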
Vaccinia Venus: vaccinia inhibition (Venus reporter); Vaccinia virus Venus reporter expression, fluorescence; Potency, µM (highest dose often 36.5 µM), actives largely listed as inhibitors; hit rate 0.46% among 330,000; AID 720580; calls by dose curve; tested in A549 cells; also: nearly all actives have a fitted effect of over 30% in size
FMDV antiviral: foot and mouth disease virus antiviral activity | Potency, µM (doses to about 57.9 µM), usual class: inhibitors | hit rate 1.2% among 410,000 | FMDV antiviral cell-based qHTS; calls by dose curve; tested in HEK293T cells; also: read-out not given here; nearly all actives have a fitted effect of over 45% in size
VACV mCherry inh: vaccinia inhibition (mCherry reporter); Potency, µM (titrated, usually from 36.5 µM), usual class: inhibitors; Vaccinia virus mCherry reporter infection, fluorescence; hit rate 0.63% among 310,000; calls by dose curve; tested in A549 cells; also: nearly all actives have a fitted effect of over 35% in size
HCV inh: inhibitors of hepatitis C virus infection. AID 651820. Huh7.5.1 HCVcc-Cre infection, luciferase reporter, 44 h. hit rate 3.4% among 340,000. Potency, µM (titrated, usually from 41.8 µM), hits mostly inhibitors; active = well fitted inhibition curve with a large enough effect; inconclusive = small, poorly fitted or top-dose-only effect, or another doubt; inactive = no such curve, though single readings can be large or run the other way
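Reporter virus HCVcc-Cre (~0.5 moi) infects cells exposed to compound; seeding density 1,000 cells/well with 4 h settling beforehand. Luminescence, 15 sec read, taken 44 h post-infection following a 15 min RT substrate incubation.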
Each line names hits and unclear results; the compound was inactive in the other large screens.

CC1CN(C(=O)CCC(=O)Nc2cc(F)ccc2F)c2ccccc2S1 (centres undefined)	HCMV antiviral -78 (no result: HCV inh)
COc1ccc2nc(C)c3c(c2c1)OC(C(C)(Cl)Br)C3 (centres undefined)	HCMV antiviral inconclusive, FMDV antiviral inconclusive
CC1CCCCN1S(=O)(=O)c1ccc(C(=O)Nc2nnc(-c3ccncc3)o2)cc1 (centres undefined)	HCMV antiviral -71
COc1ccc(-n2sc3c(c2=S)-c2cc(OC)ccc2NC3(C)C)cc1	HCMV antiviral -68, Vaccinia Venus inconclusive, VACV mCherry inh inconclusive, HCV inh inconclusive
CCOc1ccc(-n2c(=O)c3c(C)c(C)sc3n(Cc3ccccc3C)c2=O)cc1	none (no result: HCV inh)
O=C(Nc1cccnc1)c1cc(-c2ccc(Cl)cc2Cl)on1	none
CCCCOc1ccc(Br)cc1/C(C)=N/NC1=NCCN1	HCMV antiviral -100, Vaccinia Venus 6.3µM, FMDV antiviral 14µM, HCV inh 3.2µM (no result: VACV mCherry inh)
Cc1cc(NC(=O)COC(=O)c2ccccc2S(=O)(=O)N(C)c2ccccc2)no1	HCMV antiviral -101.3, FMDV antiviral inconclusive
Cc1cc(NC(=O)CS(=O)CC(=O)Nc2c(C)cccc2C)ccc1-n1cnnn1 (centres undefined)	none
COC(=O)c1[nH]c2ccccc2c1NC(=O)CN1CCN(C/C=C/c2ccccc2)CC1	HCMV antiviral -61, Vaccinia Venus inconclusive, HCV inh 11µM (no result: FMDV antiviral)
COc1ccc(-c2nc(CCl)cs2)cc1OC	HCV inh 11.2µM
Cc1ccc2c(c1)CN(CCNC(=O)C(C)Oc1ccccc1)CC(C)O2 (centres undefined)	none (no result: HCMV antiviral, HCV inh)
COc1cc(=O)n2c(c1C(=O)N(C)Cc1ccsc1)CCN(Cc1cnn(C)c1C)CC2	none (no result: HCMV antiviral, HCV inh)
CCOC(=S)SCc1cn2ccc(C)cc2n1	HCMV antiviral -65.0
O=[N+]([O-])c1ccc(Cl)c(/C=N/NC(=S)Nc2ccccc2)c1	none (no result: Vaccinia Venus, VACV mCherry inh)
CC(C)(O)CCc1c(-c2ccc(O)cc2O)oc2c3c(cc(O)c2c1=O)OC(C)(C)C=C3	HCV inh 12.6µM
O=C(NC1CCCCCC1)c1cccc(N2CCCC2=O)c1	HCV inh 25.1µM
COc1cc(OC)cc(C(=O)Nc2cccc(NC(=O)c3ccccc3)c2)c1	HCV inh 10µM
COc1ccc(Nc2nc(-c3cccs3)nc3ccccc23)cc1	HCMV antiviral -102, Vaccinia Venus inconclusive, FMDV antiviral inconclusive, HCV inh 4.5µM
O=C(NCc1cccnc1)O[C@H]1CC[C@@]23CCCN2C(=O)CCC[C@H]3[C@H]1Cc1ccccc1	none (no result: Vaccinia Venus, FMDV antiviral, VACV mCherry inh, HCV inh)
Cn1cc(-c2coc3c(C(=O)NCc4ccco4)cccc23)cn1	Vaccinia Venus inconclusive, VACV mCherry inh inconclusive (no result: HCMV antiviral, HCV inh)
Cc1ccc(OCC(=O)Nc2c(Cl)ccc3nsnc23)cc1C	none (no result: HCV inh)
C=CCOc1ccc(/C=C/C(=O)OCC(=O)N2CCC(c3ccccc3)=N2)cc1	FMDV antiviral inconclusive, HCV inh inconclusive (no result: Vaccinia Venus, VACV mCherry inh)
COc1ccc(-c2[nH]c(-c3ccc(F)cc3)nc2SCC(=O)Nc2ccc(OC)c(OC)c2)cc1	none (no result: HCV inh)
COc1ccc(C(CCNCc2ccc(N(C)C)cc2)C(C)C)cc1 (centres undefined)	HCMV antiviral -75.5, FMDV antiviral inconclusive, HCV inh inconclusive (no result: Vaccinia Venus, VACV mCherry inh)
COc1ccc(Cl)cc1C(Nc1cccnc1)c1ccc2cccnc2c1O (centres undefined)	Vaccinia Venus inconclusive, VACV mCherry inh 3.5µM, HCV inh 8.9µM
Cc1cc2nc(C(C)(C)C)c(CC3CCCCC3)n2c(C)c1Br	none (no result: HCV inh)
Cc1ccc(NS(=O)(=O)c2cc(C(=O)NCCSc3ccc(C)cc3)ccc2C)cc1	HCMV antiviral -97.6, Vaccinia Venus inconclusive, VACV mCherry inh inconclusive, HCV inh inconclusive (no result: FMDV antiviral)
COc1ccccc1NCCC(=O)OCC(=O)NC1CCCCC1	none
O=C(COc1ccc(-c2nnco2)cc1)N1CCOCC1	none
CCOc1ccc(S(=O)(=O)N2CCCCC2)cc1NC(=O)Cc1cccc(C(F)(F)F)c1	FMDV antiviral inconclusive, HCV inh inconclusive (no result: Vaccinia Venus, VACV mCherry inh)
COc1cc(OC)cc(C(=O)Nc2ccc(Nc3ccccc3)cc2)c1	HCV inh 8.9µM (no result: Vaccinia Venus, VACV mCherry inh)
COc1ccc(CCNC(=O)c2ccc3nc(N4CCOCC4)sc3c2)cc1OC	none
O=C(Cn1c(=O)n(Cc2ccc3c(c2)OCO3)c(=O)c2oc3ccccc3c21)Nc1ccccc1F	none (no result: HCV inh)
CCCCN=CC1=C(O)CC(c2ccccc2)CC1=O (centres undefined)	HCMV antiviral -62.3
COc1cccc(OC)c1C(=O)NNS(=O)(=O)c1ccc2ccccc2c1	none
CCOc1ccc2c(c1)C(=O)C(=O)N2CC1COc2ccccc2O1 (centres undefined)	HCMV antiviral -64.5, FMDV antiviral inconclusive (no result: Vaccinia Venus, VACV mCherry inh)
Cc1ccc(S(=O)(=O)Nc2ccc(-c3ccc(N4CCCCCC4)nn3)cc2)cc1C	none (no result: HCV inh)
CC(C)C(C)NC(=O)CN1C(=O)NC2(CCCCCC2)C1=O (centres undefined)	none
CC(=O)Nc1cc(-c2ccc(C(=O)NC3CC3)cc2)cn2c(-c3cccc(C(F)(F)F)c3)cnc12	Vaccinia Venus inconclusive, FMDV antiviral 25µM, VACV mCherry inh inconclusive (no result: HCV inh)
O=C(NC1CC(=O)N(c2ccc(F)cc2)C1)C1CC1 (centres undefined)	none (no result: HCV inh)
CC1NC(=O)c2ccccc2-n2c1nc1ccc(F)cc1c2=O (centres undefined)	none (no result: Vaccinia Venus, FMDV antiviral, VACV mCherry inh, HCV inh)
Cc1ccccc1NC(=O)c1c2c(nc3ccccc13)CCC2	HCMV antiviral -71
CC(=O)Nc1ccc(NC(=O)COC(=O)/C(=C/c2ccccc2)n2nnnc2C)cc1	FMDV antiviral 20µM, VACV mCherry inh inconclusive
CC(C)NC(=O)N1CCCC2(CCN(C(=O)c3cc(C(F)(F)F)cc(C(F)(F)F)c3)CC2)C1	none (no result: HCMV antiviral, Vaccinia Venus, VACV mCherry inh, HCV inh)
Cc1cc(C)nc(Nc2cccc(C(F)(F)F)c2)n1	HCMV antiviral inconclusive (no result: Vaccinia Venus, VACV mCherry inh)
CCOc1ccc(N(CC(=O)Nc2ccccc2OCC)S(=O)(=O)c2c(C)noc2C)cc1	HCMV antiviral -86, HCV inh 11µM (no result: Vaccinia Venus, VACV mCherry inh)
COc1cc2ccccc2cc1C(=O)Nc1cccc(-c2nc3cc(C)c(C)cc3o2)c1	none (no result: HCV inh)
CCc1ccccc1NC(=S)NCCSc1ccc(Cl)cc1	HCMV antiviral -87.7
CC(C)CC(C(=O)NCCc1ccccc1)N1Cc2ccccc2C1=O (centres undefined)	none (no result: HCV inh)
O=C1C=C2C(=CCOC2O)O1 (centres undefined)	Vaccinia Venus 11.2µM, FMDV antiviral 14.1µM, VACV mCherry inh 11.2µM (no result: HCMV antiviral, HCV inh)
C=CS(=O)(=O)N(Cc1ccc(Cl)c(Cl)c1)C[C@@H](O)CO	Vaccinia Venus 0.0501µM, VACV mCherry inh 0.282µM, HCV inh 14.1µM (no result: HCMV antiviral)
Cc1ccc(NC(=O)CCCc2ccccc2)c([N+](=O)[O-])c1	none (no result: Vaccinia Venus, VACV mCherry inh)
Cc1ccc(C(=O)CN2C(=O)c3ccccc3S2(=O)=O)cc1	HCMV antiviral -88.1, FMDV antiviral 14.1µM

Compound activity as filed in PubChem BioAssay.
